# TRPV1 PAM: HTS Assay for Compounds that Act as Potentiators of the Vanilloid Receptor 1; 320,000 compounds, 0.02% hits; Transient receptor potential cation channel subfamily V member 1 (Homo sapiens), Q8NER1; potentiation, % at 8.33 µM; TRPV1-expressing cells, Fluo-8 calcium influx, capsaicin EC20 potentiation; in the data active = potentiation above about 80%; inconclusive = between about 30% and that limit
# Target sequence (Q8NER1 whole entry, looked up): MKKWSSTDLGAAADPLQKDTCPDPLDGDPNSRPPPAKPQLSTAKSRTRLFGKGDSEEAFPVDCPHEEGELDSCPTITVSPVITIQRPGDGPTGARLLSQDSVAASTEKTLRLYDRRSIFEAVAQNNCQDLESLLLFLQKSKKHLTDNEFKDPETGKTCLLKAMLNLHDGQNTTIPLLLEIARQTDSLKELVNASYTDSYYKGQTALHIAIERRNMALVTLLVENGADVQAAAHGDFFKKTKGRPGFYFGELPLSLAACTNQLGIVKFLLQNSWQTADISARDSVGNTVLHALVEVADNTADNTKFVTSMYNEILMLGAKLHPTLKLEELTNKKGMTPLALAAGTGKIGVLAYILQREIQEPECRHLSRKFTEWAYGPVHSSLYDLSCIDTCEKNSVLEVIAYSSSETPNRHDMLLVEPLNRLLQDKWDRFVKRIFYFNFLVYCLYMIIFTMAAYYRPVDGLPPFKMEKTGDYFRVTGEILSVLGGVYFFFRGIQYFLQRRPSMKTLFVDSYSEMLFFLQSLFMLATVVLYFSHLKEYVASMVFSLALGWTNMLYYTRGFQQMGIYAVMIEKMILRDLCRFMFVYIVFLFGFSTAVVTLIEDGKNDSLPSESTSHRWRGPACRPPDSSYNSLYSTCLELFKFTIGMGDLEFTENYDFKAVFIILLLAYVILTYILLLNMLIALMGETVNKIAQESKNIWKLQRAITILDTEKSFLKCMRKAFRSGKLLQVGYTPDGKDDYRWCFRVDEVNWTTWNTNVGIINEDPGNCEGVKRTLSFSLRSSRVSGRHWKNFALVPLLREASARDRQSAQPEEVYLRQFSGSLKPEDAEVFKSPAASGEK
#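 Cells expressing TRPV1 were dye-loaded with Fluo-8 and read kinetically: 10 s baseline, 3 min after compound (agonist portion), then 2 min after EC20 capsaicin (allosteric enhancer portion). Calcium-bound dye fluorescence at 480/520 nm.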
# Giardia killer: Small Molecules that selectively kill Giardia lamblia: qHTS | Giardia lamblia trophozoite viability | 340,000 compounds, 0.15% hits | AID 540267, 2011 | activity change, % at 7.66 µM, hits read low; in the data active = activity change below about -80%; inconclusive = between about -30% and that limit;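 also: parasites exposed to compound for two days anaerobically before the ATP read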
#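 Media and compound were dispensed first, then trophozoites at 100 cells/well; plates sat 48 hrs at 37 deg C without oxygen before ATP luminescence reagent was added and read after 15-30 min at room temperature.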
# TRPV1 ag: HTS Assay for Compounds that Act as Agonists of the Vanilloid Receptor 1; Transient receptor potential cation channel subfamily V member 1 (Homo sapiens), Q8NER1; TRPV1-expressing cells, Fluo-8 calcium influx, agonist mode; activation, % at 8.33 µM; 320,000 compounds, 0.19% hits; AID 540275, 2011; in the data active = activation above about 80%; inconclusive = between about 30% and that limit
#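 Cells expressing TRPV1 were dye-loaded with Fluo-8 and read kinetically: 10 s baseline, 3 min after compound (agonist portion), then 2 min after EC20 capsaicin (allosteric enhancer portion). Calcium-bound dye fluorescence at 480/520 nm.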
# ELG1 DNA repair: qHTS screen for small molecules that inhibit ELG1-dependent DNA repair in human embryonic kidney (HEK293T) cells expressing luciferase-tagged ELG1; HEK293T ELG1-luciferase reporter, luminescence, 16 h; DNA damage induced by 5-fluorouridine; Potency, µM (highest dose often 46.1 µM), usual class: inhibitors; 330,000 compounds, 2.3% hits; also: nearly all actives have a fitted effect of over 55% in size
#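 HEK293T cells expressing luciferase-tagged ELG1 (2,000/well) received 5-Fluorouridine plus compound or DMSO for 16 hr at 37 °C. Luciferase was read by ONE-Glo luminescence after 30 min at room temperature.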
# FUS suppressor: qHTS for Suppressors of FUS Proteinopathy: Primary screen using FUS-linked yeast assay | AID 1347120, 2019 | Potency, µM (doses to about 76.6 µM), usual class: activators | S. cerevisiae FUS-expressing, growth rescue, OD600, 24 h | 390,000 compounds, 0.24% hits; also: nearly all actives have a fitted effect of over 55% in size
#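 Steps: raffinose overnight preculture; dilution to OD 0.005 in 2% galactose minimal medium; compound addition (concentration series); 24hr at 30C, 99% humidity; absorbance read at 600 nm.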
# Numbers stand for hits; 0 = inactive; ? = inconclusive; - = no result shown. Shown are actives, neighbours in structure and some others; about 2.3% of the full set was active somewhere. Unless noted, calls follow the shape of the dose curve; as a rule, active = well fitted curve in the direction sought with a large enough effect; inconclusive = small, poorly fitted or top-dose-only effect, or another doubt; inactive = no such curve, though single readings can be large; an effect the other way counts as inactive or inconclusive.
SMILES,TRPV1 PAM,Giardia killer,TRPV1 ag,ELG1 DNA repair,FUS suppressor
COc1ccccc1/C=C/C(=O)NCC(=O)N/N=C/c1ccccc1,0,0,0,0,0
CCOc1cc(C(=O)N2CCC(CC3CC(c4ccccc4)=NO3)(C(=O)NCc3ccc(OC)cc3)CC2)cc(OCC)c1OCC (stereo not drawn),-,0,-,-,17.8µM
Cc1ccc(NC(=O)c2nc[nH]c2C(=O)NCCCCCCNC(=O)c2[nH]cnc2C(=O)Nc2ccc(C)cc2)cc1,-,0,-,?,0
CC1=C(C(=O)N(C(C)C)C(C)C)CC(CC(=O)NCc2cccc3ccccc23)C(=O)N1Cc1ccc(F)cc1 (stereo not drawn),-,-,-,-,18µM
COc1ccc(-c2noc(CN(C(=O)Cc3ccc(C)cc3)C(C)C)n2)cc1,-,-,-,-,0
CCC(C)C(=O)Nc1nc(C)c(-c2csc(Nc3ccc(Cl)cc3)n2)s1 (stereo not drawn),0,0,0,8.2µM,?
O=[N+]([O-])c1ccc(-n2cnc3ccccc32)c([N+](=O)[O-])c1,0,?,0,23.1µM,0
Cc1nc(-c2ccc(S(=O)(=O)NCC3CCN(C(=O)OC(C)(C)C)CC3)s2)cs1,0,0,0,21µM,0
Cc1ccc2nc3c(cc(C#N)c(=O)n3-c3nnc(SCc4ccccc4)s3)c(=O)n2c1,-,-,-,-,0
Cc1ccc(NS(=O)(=O)c2ccc3[nH]c4c(c3c2)CCCCCC4)cc1Cl,0,0,0,-,22µM
O=C1C=C(NCc2ccccc2)CCC1,0,0,0,0,-
CCc1ccc(NC(=O)c2cc(C(C)C)on2)cc1,0,0,82,?,0
COc1cc(CN(C(=O)COc2ccc(Cl)c(C)c2)c2ccccn2)cc(OC)c1OC,-,-,-,-,0
CCCCSCCCNC(=O)c1cn(C)c2ccc(S(=O)(=O)N3CCCCC3)cc2c1=O,-,-,-,-,0
CC1=CC(C)C(C[N+]2(C)CCCCC2)C(C)C1 (stereo not drawn),0,0,0,0,0
O=C1CN(C(=O)c2ccccc2C(F)(F)F)C(c2ccccc2)c2cc(F)ccc2N1 (stereo not drawn),-,-,-,-,0
CN(C)c1ccc(/C=C/c2ccc3c4ccccc4ccc3[n+]2-c2ccccc2)cc1,0,0,0,1.46µM,0
O=[N+]([O-])c1ccc(/C=N/Nc2nc(N3CCCCCC3)nc(N3CCCCCC3)n2)o1,0,?,0,23µM,?
Cc1ccc(NC(=S)NNc2ncc(C(F)(F)F)cc2Cl)cc1,0,0,0,?,0
CC1Nc2ncnc(N3CCN(c4ccccc4)CC3)c2N(Cc2ccccc2)C1=O (stereo not drawn),0,0,0,0,0
Cc1ccccc1NC(=O)Cc1nc(COC(=O)c2ccc(Cl)c(S(N)(=O)=O)c2)cs1,0,0,0,5.2µM,0
Brc1ccc(-c2cc3c(N4CCN(c5ccccc5)CC4)nccn3n2)cc1,-,-,-,-,0
CCc1ccc(CN(C(=O)c2ccc(OC)cc2)C2CCS(=O)(=O)C2)cc1 (stereo not drawn),-,-,-,-,0
O=C(c1ccc(Cl)c(S(=O)(=O)N2CCCCC2)c1)N1CCN(c2ccccc2)CC1,0,0,0,?,-
CCOc1cccc(CC(=O)N2CCc3c([nH]c4ccccc34)C2c2ccc(C)cc2)c1OCC (stereo not drawn),-,-,-,-,0
SMILES,TRPV1 PAM,Giardia killer,TRPV1 ag,ELG1 DNA repair,FUS suppressor
Cc1ccccc1CNC(=O)c1ccc(CS(=O)Cc2ccc(Cl)cc2)o1 (stereo not drawn),-,-,-,-,0
O=C1CCCC(=O)N1CCCCCCN1C(=O)CCCC1=O,-,-,-,-,0
N#Cc1ccc(-c2ccc(OCC(=O)Nc3cccnc3)cc2)cc1,0,0,0,15µM,-
COc1ccc2nc(Nc3nc(CSc4nnnn4-c4ccccc4)cc(=O)[nH]3)nc(C)c2c1,0,0,0,0,0
CC(=O)c1c(C)[nH]c(C(=O)CN2CCN(S(=O)(=O)c3ccccc3F)CC2)c1C,-,0,-,12µM,0
Cn1cc(CCCC(=O)NCc2cccc(Br)c2)c2ccccc21,-,-,-,-,0
Cc1ccc(C(=O)OC(C)C(=O)Nc2ccc(S(N)(=O)=O)cc2)cc1S(=O)(=O)N1CCOCC1 (stereo not drawn),0,0,0,0,0
COc1ccc(NS(=O)(=O)c2cc(NC(=O)c3ccc(C)s3)ccc2N2CCOCC2)cc1,0,0,88,0,0
Nc1nc(Nc2ccccc2)nc(NCc2ccccc2)c1[N+](=O)[O-],0,0,0,21µM,0
COc1cccc2[nH]c3c(N4CCc5ccccc5C4)ncnc3c12,0,0,0,13µM,0
CCCCCCCCN1C(=O)[C@H](CC(=O)NCCc2ccccc2OC)C[C@@]2(C(=O)OC)CC(C)(C)CC=C12,-,-,-,-,0
Cc1nc2cc(NS(=O)(=O)c3ccc(Br)cc3)ccc2n1C,0,0,0,21µM,0
Cc1cc(N2CCN(C)CC2)nc2ccc(NC(=O)Nc3ccccc3Cl)cc12,-,-,-,-,0
COCCn1c(SCC(=O)N2CC(C)OC(C)C2)nc2c([nH]c3ccccc32)c1=O (stereo not drawn),0,0,0,0,0
C=CC[C@@H](CC(=O)OC(C)(C)C)C(=O)OC[C@H]1CCCN1C(=O)[C@@H](CC=C)CC(=O)N[C@H](CO)Cc1ccccc1,-,0,-,16µM,?
CCN1CCN(c2nc(-c3ccccn3)nc3ccccc23)CC1,0,0,0,?,0
CC(C)n1c(SCC(=O)Nc2nc3ccccc3s2)nc2c1c(=O)n(C)c(=O)n2C,-,0,-,-,0
CC1CCC(C(C)C)C(OC(=O)Cn2c(-c3ccccc3)[n+](C)c3ccccc32)C1 (stereo not drawn),0,0,0,6.5µM,0
CCn1c(SCC(=O)Nc2nc3ccc(OC)cc3s2)nc2c1c(=O)n(C)c(=O)n2C,0,0,0,13µM,?
COc1ccccc1N=Nc1nc(-c2ccccc2)c(-c2ccccc2)[nH]1,0,0,0,23.1µM,-
Cc1nc2cc(F)ccc2n1C1CCN(C(=O)c2ccc(F)cc2F)CC1,0,0,0,9.2µM,0
COc1ccc(CCNc2oc(COc3ccccc3F)nc2C#N)cc1OC,0,0,0,23µM,0
O=C(N/N=C/c1ccc([N+](=O)[O-])s1)C(O)c1ccccc1 (stereo not drawn),0,?,0,?,0
CN1CCN(c2ccccc2NC(=O)c2ccc(-c3ccc(Cl)cc3Cl)o2)CC1,0,0,0,20.6µM,0
O=C(Nc1ccccc1N1CCN(C(=O)c2ccccc2)CC1)c1cc(Br)ccc1Cl,0,0,?,?,25µM
CN1C(=O)/C(=C/c2ccc(O)c([N+](=O)[O-])c2)N(C)C1=S,0,-91,0,?,0

# Screening data: PubChem BioAssay, National Center for Advancing Translational Sciences (NCATS)
